# Assay results: the supplement of paper PMC10338343
# ± gives the standard deviation.
# Tested on: MILI (PIWIL2) piRISC loaded with piRNA #1 (26 nt)
# Test: pre-steady-state target cleavage rate (min^-1); guide: piRNA #1 5'p-UGAGGUAGUAGGUUGUAUAGUAUCCA; MIWI and MILI are mouse PIWI proteins and EfPiwi is from a freshwater sponge; tags in brackets are library labels; higher = faster piRNA-guided slicing of the target
# Details: auxiliary factor: 500 nM mouse GTSF1
# Outline: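 At 33 °C in HEPES–potassium acetate buffer, a transcribed, DNA-blocked target RNA library […] was exposed for 0–8 or 0–960 min to 1 nM active affinity-purified piRISC carrying a single synthetic guide, with or without 500 nM GTSF1 partner protein. Uncleaved targets were sequenced and normalised to depth and to weakly complementary targets. With three trials pooled and k3 capped at 0.0001 min^-1, a burst-and-steady-state fit produced the pre-steady-state cleavage rate.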
# 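Further: 1 nM active piRISC with 0.1 nM target library at 33 °C single turnover.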
row,Sequence,pre-steady-state target cleavage rate
1,GGAGACCUAUGAAUACAACAUACUACCUCA,0.00332 ± 0.0021
2,GGAGACCUAUGAUAUGUACCUUCAACCUCA,< 0.0001
3,GGAGACCUAUGAAUUCAACCUACUACCUCA,0.00274 ± 0.0019
4,GGAGACCAUAGUAUACAACCUACUUCCUCA,0.073 ± 0.014
5,GGAGACCUAUGUAUAGAACCUACUACCUGA,0.00583 ± 0.0025
6,GGAGAGGAUACUUUACUACCUACUACCUCA,0.161 ± 0.011
7,GGAGACCUAUGAUAACAUCCUACAACCUCA,0.00633 ± 0.0025
8,GGAGACCUAUGUAUACAACGUAGUACCUCA,0.0032 ± 0.0023
9,GGAGACGAUAGUUUACAACCUACUACCUCA,0.129 ± 0.01
10,GGAGACCUAACUUUACUACCUACUACCUCA,0.0581 ± 0.013
11,GGAGACCUAUGAUAUGUUGCUAGAACCUCA,< 0.0001
12,GGAGACCUUACUAUACAACCUACUCACCUCA,0.17 ± 0.018
13,GGAGACCUAUCAAUACAACCUACUAGCUCA,0.0299 ± 0.0076
14,GGAGACCUAUGAAUACAAGCAACUACCUCA,0.00265 ± 0.0026
15,GGAGACCUAACUAUACAUCCUACUUCCUCA,0.14 ± 0.044
16,GGAGACCUAUGAUUACAACCUACUAACCUCA,0.0091 ± 0.0025
17,GGAGACCUAACUAUAGUACCUACUACCUCA,0.122 ± 0.022
18,GGAGACCUUAGUAUACAACCUACUACCACA,0.101 ± 0.013
19,GGAGACCUAACUAUACAACCUACGACCUCA,0.129 ± 0.027
20,GGAGUGGAUACUUUACAACCUACUACGUCA,0.0457 ± 0.0058

row,Sequence,pre-steady-state target cleavage rate
1,GGAGACCUAUGAAUACAACCUAGUACCUGA,< 0.0001
2,GGAGACCUAUGUAUAGAUCCUACUACCUCA,0.0611 ± 0.0081
3,GGAGAGGAUUCUAUACAACCUACAACCUCA,0.0904 ± 0.012
4,GGAGACCUAUGAAUACAACCUACUAUCUCA,0.00527 ± 0.0017
5,GGAGACCUAUGAUAUGUUCCUACACCUCA,< 0.0001
6,GGAGACCUAUGUAUACAACCUACUACGCUCA,0.0944 ± 0.013
7,GGAGACCUAUCUAUACAUCCUACUAGCUCA,0.125 ± 0.019
8,GGAGACCUAUGAUUACAACCUACUGCCUCA,0.00572 ± 0.0028
9,GGAGACCUAUGUAUAACAACCUACUACCUCA,0.0151 ± 0.0041
10,GGAGACCUAUCUAUUCAAGCUACUACCUCA,0.196 ± 0.015
11,GGAGACCUAUCUAUUGAACCUACUACCUCA,0.0631 ± 0.011
12,GGAGACCUAACUAUACAAGCUACUUCCUCA,0.144 ± 0.024
13,GGAGUGGAUACUUUACAACCUACUACCACA,0.0946 ± 0.011
14,GGAGACCUAUGUAUUCAAGCUACUACCUCA,0.109 ± 0.011
15,GGAGACCUAUGUAUACAAGCUACUACCUCA,0.147 ± 0.013
16,GGAGACCUAUCUAAACAACCUACUAGCUCA,0.0571 ± 0.011
17,GGAGACCAUAGUAUACAACCUUCUACCUCA,0.0111 ± 0.0041
18,GGAGACCUAUGUAUAUAACCUACUACCUCA,0.0579 ± 0.0076
19,GGAGACCUAUGUAUACAACCUAACUACCUCA,0.00595 ± 0.0023
20,GGAGACCUUACUAAUGAACCUACUACCUCA,0.00805 ± 0.0017
